Shown are actives, neighbours in structure and some others; about 2% of the full set was active somewhere.
A3G deaminase: inhibitors of human APOBEC3G DNA deaminase; Q9HC16; recombinant A3G, ssDNA deamination FAM/TAMRA fluorescence; inhibition, % at 20 µM; 0.28% of 330,000 active;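 active = inhibition of at least 40% at 20 µM, with no more than 30% in the related APOBEC3A deaminase screen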;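 also: plate controls were DMSO wells with A3G for no effect and wells lacking A3G enzyme for full effect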
NALP1 yeast inh: NALP1 inhibition | S. cerevisiae NALP1/ASC/caspase-1 growth, X-gal OD620, 72 h | inhibition, % at 10 µM | 0.61% of 280,000 active; in the data active = inhibition mostly above about 24%, no sharp cut-off; inactive = mostly below about 32%
CTSL1 counter: cathepsin L1 inhibition, PFM18AAP counter-screen | 0.49% of 300,000 active | recombinant F. hepatica cathepsin L1, Z-Leu-Arg-MCA fluorescence | inhibition, % at 5.96 µM;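 active = inhibition above the mean of all tested compounds plus 3 SD, set per screening campaign, cut at about 17% in these data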;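 also: 0% = plate median of test compound wells and 100% = 1 µM Z-Phe-Ala-diazomethylketone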
sPLA2-III inh: Inhibits HGIII-sPLA2 liposome hydrolysis, primary screen | Q9NZ20 | QFRET BODIPY PC-A2 liposome hydrolysis, fluorescence | inhibition, % at 12.2 µM | 0.56% of 370,000 active | AID 743126;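 active = inhibition above mean plus 3 SD of compounds lying within the high and low control bounds, cut at about 19% in these data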;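 also: 0% = median of test compound wells and 100% = no enzyme DMSO wells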
Target sequence (Q9NZ20 whole entry, looked up): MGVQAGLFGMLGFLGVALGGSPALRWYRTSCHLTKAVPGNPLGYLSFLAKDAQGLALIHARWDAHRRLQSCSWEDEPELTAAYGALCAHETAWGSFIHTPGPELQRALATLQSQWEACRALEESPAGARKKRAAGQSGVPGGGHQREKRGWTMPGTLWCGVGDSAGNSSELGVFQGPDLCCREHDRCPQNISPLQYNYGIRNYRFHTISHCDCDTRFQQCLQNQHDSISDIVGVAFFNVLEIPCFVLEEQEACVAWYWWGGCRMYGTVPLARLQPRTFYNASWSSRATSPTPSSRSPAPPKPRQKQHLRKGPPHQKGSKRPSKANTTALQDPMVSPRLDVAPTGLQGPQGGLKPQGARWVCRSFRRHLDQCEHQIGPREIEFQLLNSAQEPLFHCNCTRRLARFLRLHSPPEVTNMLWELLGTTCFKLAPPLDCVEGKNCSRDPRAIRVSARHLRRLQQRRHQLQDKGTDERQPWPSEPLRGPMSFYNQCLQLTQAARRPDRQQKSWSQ
APOBEC3A inh: human APOBEC3A DNA deaminase inhibition. inhibition, % at 20 µM. recombinant A3A, FAM/TAMRA ssDNA deamination fluorescence. P31941. 0.41% of 330,000 active;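 active = at least 40% inhibition at 20 µM here, with at most 30% in a related deaminase screen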;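 also: plate controls were A3A with DMSO for no effect and wells lacking A3A enzyme for full effect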
Target sequence (P31941 whole entry, looked up): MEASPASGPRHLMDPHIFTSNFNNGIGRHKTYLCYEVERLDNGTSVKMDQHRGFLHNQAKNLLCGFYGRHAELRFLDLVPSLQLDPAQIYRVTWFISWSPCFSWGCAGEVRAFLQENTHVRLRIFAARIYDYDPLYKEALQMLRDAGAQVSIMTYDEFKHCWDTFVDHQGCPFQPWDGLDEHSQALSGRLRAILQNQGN
APOBEC3G confirm: APOBEC3G (human) deaminase inhibition, confirmed | shares compounds with A3G deaminase | recombinant A3G ssDNA deaminase, UDG/FAM-TAMRA fluorescence | inhibition, % at 20 µM | 72% of 890 active | AID 493152;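 active = inhibition reaching a set limit in any replicate at 20 µM, the limit being 80% of the first screen's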
UDG ctr A3G: counter-screen for APOBEC3G inhibitors: E. coli UDG; shares compounds with A3G deaminase; UDG counterscreen, FAM/TAMRA oligo fluorescence; inhibition, % at 20 µM; 710 tested, under 10 active;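 active = compounds giving 40% or more inhibition at 20 µM in any one of the three replicates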;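 also: plate controls were DMSO wells with UDG and oligo for no effect and DMSO wells lacking both for full effect; inhibitors lower the FAM signal released by uracil excision and alkaline cleavage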
The depositor's hits bear a star; . = not tested or not shown; + = active, no number.

SMILES | A3G deaminase | NALP1 yeast inh | CTSL1 counter | sPLA2-III inh | APOBEC3A inh | APOBEC3G confirm | UDG ctr A3G
Cc1ccc(C(=O)NCC(=O)OCc2nc3sc(C)c(C)c3c(=O)[nH]2)cc1 | . | . | . | 13 | . | . | .
O=[N+]([O-])c1c(Nc2ccccn2)cc(Cl)c2nonc12 | 45* | . | 8 | -21 | 2 | 60* | .
O=[N+]([O-])c1ccc2c(c1)[nH]c(=S)n2-c1ccccc1 | 41* | -5 | 0 | 13 | -1 | 54* | -3
S=c1[nH]nc(-c2ccccc2)n1/N=C/c1ccc(Cl)cc1 | . | 14 | . | 2 | . | . | .
CN(C)/N=C/c1c(O)ccc2ccccc12 | -1 | -15 | 5 | 2 | -2 | . | .
C/C(=N\NC(=O)C(=O)N/N=C(\C)c1cccc(O)c1)c1cccc(O)c1 | 58* | 32 | 4 | 5 | 2 | 1 | .
COc1ccc(S(=O)(=O)N(CCC#N)Cc2ccco2)cc1OC | -3 | 1 | -4 | 0 | -2 | . | .
COC(=O)[C@]12C=CCN1[C@H](c1ccccc1)c1c(c3ccccc3n1S(=O)(=O)c1ccc(C)cc1)C2 | . | . | . | 7 | . | . | .
O=C1C(Cl)=C(NC(=O)c2ccccc2)C(=O)C(Cl)=C1NC(=O)c1ccccc1 | 86* | 1 | -2 | -7 | 2 | 91* | .
Cc1n[nH]c(=S)n1/N=C/c1ccc(-c2ccccc2[N+](=O)[O-])o1 | 45* | 5 | 2 | 8 | -5 | 68* | -6
Cc1nc2ccc(S(=O)(=O)NCC(=O)NCc3ccc(F)cc3)cc2s1 | . | . | . | 13 | . | . | .
O=C(NCc1ccc(F)cc1)C1CCCN(c2nc3ccccc3o2)C1 (centres undefined) | . | . | . | -2 | . | . | .
O=c1c2ccccc2n2c(=S)[nH]nc2n1-c1ccccc1 | 58* | -13 | 2 | 15 | -6 | 69* | -2
Nc1scc2c(C(=O)N/N=C/c3ccc(Cl)cc3)nn(-c3ccccc3)c(=O)c12 | 51* | -11 | 34* | -1 | -5 | + | -1
Cc1oc(C(C)(C)C)cc1C(=O)NC1CCN(Cc2ccccc2)CC1 | -10 | 1 | -2 | -12 | -4 | . | .
COC(=O)CCC/C=C1/SCC(NC(=O)c2ccccc2)C1NC(C)=O (centres undefined) | -5 | 17 | 3 | 0 | 1 | . | .
CC1CCC2(CC1)NC(=S)N(C(C)(C)C)N2 (centres undefined) | 51* | 10 | -6 | 2 | 2 | 24* | -3
COc1ccc(S(=O)(=O)Nc2nnc(CC(C)(C)C)s2)cc1 | -12 | 4 | 2 | -13 | 27 | . | .
CCOc1ccc(N2CC(C(=O)Nc3cccc(S(=O)(=O)N4CCCCC4)c3)CC2=O)cc1 (centres undefined) | -4 | 10 | -2 | -1 | -2 | . | .
Cc1ccc(-c2n[nH]c(=S)n2/N=C\c2ccco2)cc1 | 42* | 18 | -1 | -4 | -3 | 76* | 6
O=C1Cc2cccc(=O)c(O)c2C(=O)O1 | . | . | . | -2 | . | . | .
Cn1c(=O)c2ccccc2n2c(=S)[nH]nc12 | 44* | -26 | 0 | 4 | -7 | 70* | 5
Oc1cc2c(cc1O)C1c3ccc(O)c(O)c3OCC1(O)C2 (centres undefined) | 61* | -14 | -5 | -2 | 2 | 69* | .
CC(C)(CNC(=O)COc1ccccc1Cc1ccccc1)N1CCOCC1 | -6 | -1 | -3 | -5 | -6 | . | .
O=C(CN1CCc2onc(-c3ccc(-n4cc(C5=CCCCC5)nn4)cc3)c2C1=O)N1CCOCC1 | . | . | . | -2 | . | . | .
SMILES | A3G deaminase | NALP1 yeast inh | CTSL1 counter | sPLA2-III inh | APOBEC3A inh | APOBEC3G confirm | UDG ctr A3G
Nc1nc2ncccc2cc1C(=O)C1=C(c2ccccc2)Cc2ccccc21 | . | . | . | 2 | . | . | .
CN1/C(=C\C=N\O)C(C)(C)c2ccccc21 | -1 | 4 | 2 | 1 | 2 | . | .
S=c1[nH]nc(-c2cccs2)n1C1CCCCC1 | 45* | -12 | -9 | 19 | -8 | 83* | -3
Cc1ccc(-n2c(N)c(C(N)=O)sc2=S)cc1 | 58* | 14 | -1 | 14 | 1 | 58* | -1
CN(C)c1ccc(/C=N/Nc2cccc(C(=O)O)c2)cc1 | 47* | 10 | 0 | 3 | 2 | 27 | .
O=C(Nc1ccc(F)cc1)OC[C@@H]1CSCCS(=O)(=O)N1 | . | . | . | 13 | . | . | .
O=C(Nc1ccccc1)n1ccc2ccc(-c3ccc4cc[nH]c4c3)cc21 | . | . | . | -13 | . | . | .
CCOC(=O)c1c(NC(=O)CSc2nnnn2-c2ccc(OC)cc2)sc(C)c1C | 45* | -11 | -2 | 5 | -1 | 77* | -3
Cc1noc(C)c1S(=O)(=O)N1CCCC(C(=O)NCc2ccccn2)C1 (centres undefined) | 49* | -9 | 0 | 2 | 3 | 1 | .
CC(C)(C)OC(=O)NCCCc1ccc2c(c1)[C@]1(CCC[C@@H](OCc3ccccc3)[C@@H]1NC(=O)CCc1ccccc1)C(=O)N2Cc1ccccc1 | . | . | . | 10 | . | . | .
S=c1[nH]nc(C2CCCCC2)n1/N=C/c1ccccn1 | 51* | 21 | -2 | 6 | -4 | 79* | 4
CCCCCC(=O)N(O)C1CC(=O)N(c2ccccc2)C1=O (centres undefined) | 42* | 4 | -1 | -1 | 0 | 43* | 7
COCc1cc(C)c(C#N)c(=S)[nH]1 | 80* | 4 | 9 | . | 2 | 79* | -3
Cc1cccc(-c2n[nH]c(=S)n2/N=C/c2ccco2)c1 | 47* | -14 | -2 | 17 | -7 | 79* | 3
CCOC(=O)CSc1n[nH]c(=S)s1 | 87* | 2 | 6 | -4 | -2 | 72* | -1
Cc1ccccc1-n1c(-c2ccco2)n[nH]c1=S | 37 | 25 | 2 | 13 | -7 | . | .
COc1ccc(CN(CC#Cc2ccccc2)Cc2ccccc2)c(OC)c1 | . | . | . | -6 | . | . | .
S=c1nc(-c2ccco2)[nH][nH]1 | 81* | -6 | -2 | 3 | -2 | 94* | -4
O=C(Cc1ccccc1)NNC(=S)NC(=O)c1cccnc1 | 43* | -6 | 2 | -3 | -4 | 14 | 1
O=C(COC(=O)c1ccccc1[N+](=O)[O-])NCCCc1ccccc1 | 1 | 6 | -4 | 0 | 2 | . | .
CCC1CCc2c(sc(NC(=O)c3cnccn3)c2C(N)=O)C1 (centres undefined) | 58* | 0 | -1 | 0 | -2 | 22 | 19
Cc1cc(C)c(C#N)c(=N)o1 | 58* | 4 | 1 | 1 | -2 | 90* | -2
COCCn1nnnc1C(c1cccs1)N1CCN(c2cc(C)ccc2C)CC1 (centres undefined) | -6 | -8 | -1 | -4 | -5 | . | .
COc1ccccc1CN[C@@H]1CC[C@@]23CCCN2C(=O)CCC[C@H]3C1 | . | . | . | 8 | . | . | .
CC(=O)N1CCc2cc(S(=O)(=O)CCC(=O)NCc3cccs3)ccc21 | -7 | 10 | -1 | 3 | -8 | . | .
COCCCNC(=O)C[C@H]1C[C@@]2(C(=O)OC)C(=C[C@H](C3CCCC3)O[C@@H]2C)N(CCc2ccc(OC)c(OC)c2)C1=O | . | . | . | -2 | . | . | .
CCOC(=O)/C=C1/SCC(=O)N1CC(=O)Nc1cccc(F)c1 | -2 | . | . | -9 | 1 | . | .
